Pf growth 48h: P. falciparum growth inhibition at 48 hours (one generation); P. falciparum luciferase growth in erythrocytes, 48 h; actives 5.9% (n = 310,000); Potency, µM (highest dose often 28.7 µM), inactives show at the highest dose activity change, negative = inhibition, most hits filed as inhibitors; AID 504832; note: potency is the fitted concentration of half-maximal effect; % is set by controls: 0 for no effect and ±100 for the full control effect
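Erythrocytes infected with P. falciparum carrying an integrated firefly luciferase reporter (2% hematocrit, 0.1% parasitemia final) were exposed to compounds in RPMI 1640 with 0.5% Albumax at 37 C, 5% CO2. Growth inhibition was scored as reduced luminescence.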
Shiga toxin inh: Shiga toxin inhibition. Vero cells, Shiga toxin protein synthesis inhibition reporter. inhibition, % at 38.7 µM. actives 9.2% (n = 290,000); in the data active = inhibition mostly above about 28%, no sharp cut-off; inactive = mostly below about 43%; note: 0% is about no effect
HCMV antiviral: blocks human cytomegalovirus replication. actives 4.5% (n = 410,000). HFF cells, HCMV-luciferase reporter, 72 h; stronger effect = lower value. activity change, negative = inhibition, % at 57.5 µM; in the data active = activity change below about -60%; inconclusive = no clear call, values can overlap the other calls; inactive = above about -39%; note: % is set by controls: 0 for no effect and ±100 for the full control effect
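Screen run at 2 compound doses on HFFs infected with reporter HCMV, MOI 1 PFU/cell. Luciferase activity from cell lysates at 72 h post infection gave inhibition relative to buffer-only and Salinomycin wells.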
Pf growth 96h: inhibits malaria parasite growth, 96 h. P. falciparum luciferase reporter growth, 96 h. Potency, µM (highest dose often 28.7 µM), inactives show top-dose activity change, negative = inhibition, usual class: inhibitors. actives 6.9% (n = 320,000). AID 504834; note: potency is the fitted concentration of half-maximal effect; % is set by controls: 0 for no effect and ±100 for the full control effect
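Parasite growth measured via integrated firefly luciferase reporter in P. falciparum. Infected erythrocytes at 2% hematocrit, 0.05% parasitemia final were treated 96 hours at 37 C under 5% CO2, and luminescence was read.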
Cycloheximide cs: affects cycloheximide protein synthesis inhibition readout, counter-screen. cell reporter, cycloheximide protein synthesis inhibition counterscreen. max response, %. actives 12% (n = 300,000); in the data active = max response mostly above about 13%, no sharp cut-off; inactive = mostly below about 14%; note: read at 38.3 µM for the half of the compounds with a filed dose; 0% is about no effect
Starred values were filed as active, the others as inactive; ? = inconclusive; . = no result given. This is a sample that favours compounds with a hit; in the whole collection about 20% have one here. Unless noted, calls come from the whole dose curve; as a rule, active = well fitted inhibition curve with a large enough effect; inconclusive = small, poorly fitted or top-dose-only effect, or another doubt; inactive = no such curve, though single readings can be large or run the other way.

SMILES	Pf growth 48h	Shiga toxin inh	HCMV antiviral	Pf growth 96h	Cycloheximide cs
COc1ccc(Cn2c(C)nc3c(c(=O)c4ccccc4n3C)c2=O)cc1	?	4	-14	?	10
CCOc1ccc(/C=N/Nc2nc(=O)[nH]nc2C)cc1OC	?	34*	-21	?	32*
Cc1cc(C(=O)NNc2ccc(Cl)cc2)no1	1%	33	-35	0%	7
O=C(Nc1ccc2c(c1)OCO2)Nc1cnccn1	142%	58*	27	.	27*
COC(=O)c1cc(NC(=O)c2cc(-c3ccccc3Cl)oc2C(F)(F)F)ccc1N1CCOCC1	?	27	-7	?	-3
CNC(=S)N(Cc1cccs1)Cc1cc2ccc(OC)cc2[nH]c1=O	?	-11	9	?	-3
CC(C)C[C@H]1COc2cccc(N3CCCC3)c2S(=O)(=O)N1	.	.	4	.	.
CCOc1cccc(-c2nnc3n2N=C(c2cc(OC)ccc2OC)CS3)c1	12µM*	-6	16	12µM*	-3
COc1ccccc1N=c1scc(-c2ccc(S(=O)(=O)N3CCCC3)cc2)n1C	.	.	-97*	.	.
CCCCCn1c(=O)c(C(=O)NCc2ccncc2)c(O)c2ccccc21	1.7µM*	21	-88*	69%	-1
O=C(c1cc2c(s1)CCCC2)N1CCN(c2ccccc2)CC1	17%	151*	57	38%	24*
COc1ccccc1NC(=O)Nc1nc(C(C)(C)C)cs1	?	50	-37	?	21*
Cc1onc(-c2ccccc2Cl)c1C(=O)Nc1nc2c(s1)CCCC2	?	127*	-35	?	69*
CC1=C(C)/C(=N\OS(=O)(=O)c2ccc(C)cc2)C=CC1=O	?	-6	-86*	-1%	-9
O=C(NCC1CC1)[C@@H]1[C@@H](CO)[C@@H]2Cn3c(cccc3=O)[C@@H]2N1Cc1cccc(F)c1	.	.	-4	.	.
COc1ccc(NC(=O)C2CCCN(S(=O)(=O)c3ccc4c(c3)CC(C)N4C(C)=O)C2)cc1 (stereo not given)	13µM*	-4	?	-15%	7
COc1ccc(CCNS(=O)(=O)c2ccc(Br)s2)cc1	-28%	39*	-11	-6%	29*
C[C@@]12CCC(=O)C=C1C=C[C@H]1[C@H]3CC[C@](O)(CCC(=O)O)[C@]3(C)CC[C@@H]12	?	.	.	6.4µM*	.
O=C(NCc1ccc2c(c1)OCO2)c1ccc(Cl)c(S(=O)(=O)N2CCOCC2)c1	?	-23	29	.	5
Cc1nc2ccc(NC(=O)c3ccc(S(=O)(=O)N4CCOCC4)cc3)cc2s1	6%	13	-32	?	-2
O=C(COC(=O)CCc1nc2ccccc2c(=O)[nH]1)Nc1ccc2c(c1)OCO2	22%	-8	-26	31%	-1
CCC(C)Sc1ccc([C@H]2N[C@@](CC(C)C)(C(=O)OC)[C@H]3C(=O)N(C)C(=O)[C@@H]23)cc1 (stereo not given in full)	?	.	-12	?	.
O=C(CSc1nc2c(c(=O)[nH]1)CCCC2)Nc1cccc(O)c1	.	.	-7	.	.
COc1cccc(CN2CCN(C(=O)c3ccco3)CC2)c1	43%	-11	21	0.83µM*	5
CCN(CC(=O)NCc1ccc(F)cc1)CC(=O)NC1CCCC1	27%	-13	-11	25%	-4
SMILES	Pf growth 48h	Shiga toxin inh	HCMV antiviral	Pf growth 96h	Cycloheximide cs
CSc1ncc(CN2CCCC(C(=O)c3ccc(C(C)(C)C)cc3)C2)cn1 (stereo not given)	?	37	22	-15%	22*
Cc1ccc(NC(=O)CS(=O)CC(=O)N(c2ccc(C)cc2)C(C)C(=O)NC2CCCCC2)cc1 (stereo not given)	13µM*	2	-4	?	-4
CN(C)c1oc(COc2ccccc2F)nc1C#N	34%	59*	47	49%	29*
CC(C)CCN1CCC(N)=NC1=O	33%	-4	7	8%	15
COc1ccc(S(=O)(=O)N2CCC(n3cnc4ccccc43)CC2)cc1	-27%	-9	9	-57%	-2
CC(=O)c1ccccc1NCC(=O)Nc1ccc(C)cc1	11%	61*	-22	?	30*
FC(F)(F)c1cnc(-c2cnc(-c3ccncc3)nc2)c(Cl)c1	59%	20	60	107%	20*
CC(C)C[C@@H]1NC(=O)[C@H](Cc2ccccc2)N(C)C(=O)[C@H](C)NC(=O)c2ccccc2NC(=O)[C@H](Cc2ccc(O)cc2)N(C)C1=O	3.7µM*	4	-30	?	-7
COc1ccc(-c2nsc3c(N4CCCC4)ncnc23)cc1	104%	118*	-31	10%	49*
CCOC(=O)CCC(=O)N1CCNC(=O)C1	44%	7	?	8%	4
Cc1cc(=O)n2nc(N3CCCC(C(=O)NCc4cccc(Br)c4)C3)sc2n1 (stereo not given)	?	-9	-18	-21%	8
CC(C)OC(=O)CSc1nc2ncccc2[nH]1	19%	-16	41	23%	-2
Cc1cccc(NC(=O)c2sc3ncn(CC(=O)N4CCN(c5ccccn5)CC4)c(=O)c3c2C)c1	6%	-3	-14	31%	13
COc1ccc(-c2csc3nc(-c4ccccc4OC)oc(=O)c23)cc1	?	-6	-69*	6%	-2
CCOC(=O)c1cc(-c2cccs2)nc2onc(C)c12	.	25	-10	?	-2
C/C(=N\Nc1nc2ccc(Cl)cc2o1)c1ccccc1	2%	74*	-16	-21%	27*
O=C(NNc1ccc(C(F)(F)F)cc1[N+](=O)[O-])c1ccc(NS(=O)(=O)c2ccc(F)cc2)cc1	?	-6	-33	8.3µM*	-3
CC(C)c1ccc(NC(=O)C2CCCN(S(=O)(=O)c3cccc4cccnc34)C2)cc1 (stereo not given)	.	.	-6	.	.
Cc1cc(C)n(-c2nc(NCCO)c3c4c(sc3n2)CCCC4)n1	?	26	-29	-8%	24*
CCOc1ccc2c(c1)C(=O)C(=O)N2CC1COc2ccccc2O1 (stereo not given)	?	-7	-65*	-6%	-3
CCOc1ccc(NC(=O)CN(C)C(=O)CN2C(=O)c3ccc([N+](=O)[O-])cc3C2=O)cc1OCC	7%	.	5	16%	.
COc1ccc2nc(N3C(=O)C(O)=C(C(=O)c4ccco4)C3c3ccc(C)o3)sc2c1 (stereo not given)	33%	.	-21	-15%	.
C[C@H]1CN([C@@H](C)CO)C(=O)c2cc(Br)cnc2O[C@H]1CN(C)C(=O)c1ccccn1	.	.	13	.	.
COc1ccc(-c2nn(-c3ccc(F)cc3)c3c2cnc2ccc(F)cc23)cc1OC	.	.	8	.	.
CCN(C/C=C/c1ccccc1OC)Cc1ccccc1	6%	15	-12	109%	-1
Cc1ccccc1OCCC(=O)OCC(=O)Nc1cc(S(=O)(=O)N2CCOCC2)ccc1Cl	-4%	6	2	8%	11
O=C(Nc1ccccn1)Nc1cccs1	.	38*	1	?	36*
Cc1cccc(NC(=O)c2oc3ccccc3c2NC(=O)c2cc(=O)c3ccccc3o2)c1	.	.	5	.	.

High-throughput results deposited in PubChem BioAssay by National Center for Advancing Translational Sciences (NCATS).
